According to PubChem BioAssay (NCI):
Compounds without any hit were thinned out: in the full panel of roughly 83,000, 20% have a hit.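 A percent growth of 40 corresponds to 60% growth inhibition; 0 means no net growth; -100 means all cells died. Active threshold: below 10.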 A number with no mark means an inactive call. Activity calls are given as the source filed them.

Legend:
Test in all cases: NCI-60 one-dose screen, 48 h (100 = growth as untreated, 0 = no growth, -100 = all killed)
Details in all cases: 10 µM unless noted
HCT-15 colon = tested on: HCT-15 colon
HT29 colon = tested on: HT29 colon
SNB-75 CNS = tested on: SNB-75 CNS
SNB-19 CNS = tested on: SNB-19 CNS
U251 CNS = tested on: U251 CNS
PC-3 prostate = tested on: PC-3 prostate
SK-MEL-5 melanoma = tested on: SK-MEL-5 melanoma
UACC-62 melanoma = tested on: UACC-62 melanoma
LOX IMVI melanoma = tested on: LOX IMVI melanoma
SK-MEL-28 melanoma = tested on: SK-MEL-28 melanoma

Row | SMILES | growth (HCT-15 colon) | growth (HT29 colon) | growth (SNB-75 CNS) | growth (SNB-19 CNS) | growth (U251 CNS) | growth (PC-3 prostate) | growth (SK-MEL-5 melanoma) | growth (UACC-62 melanoma) | growth (LOX IMVI melanoma) | growth (SK-MEL-28 melanoma)
1 | CC(C)[C@H]1COC(=O)N1[C@@H]1C(=O)N([C@@H](CCC(=O)N2CCN(C3CCCC3)CC2)C(=O)N[C@@H]2CCCc3ccccc32)[C@@H]1/C=C/c1cccc(Cl)c1 | 34.1% | 13% | 92% | 56.6% | 46.6% | 25.7% | 11.7% | 67.8% | -18.3% (active) | 71.7%
2 | Cn1cc(-c2noc(C(=O)c3cn(C)c4ncccc34)n2)c2ccccc21 | 65.2% | 102% | 60.4% | 93.1% | 89.2% | 87% | 87.9% | 91.8% | 94.8% | 100%
3 | CCCCN(CCCC)CC(O)c1ccc(OCc2ccccc2)c2ccccc12 (stereo not given) | 69.7% | 19.1% | 80.4% | 96.7% | 98.2% | 63.6% | 101% | 95.5% | 60.8% | 109%
4 | O=C1COCCN1c1ccc(NCc2cn(Cc3cccc4ccccc34)c3ccccc23)cc1 | 74% | 97.7% | 79.6% | 97.9% | 74.5% | 79.4% | 82.1% | 41.7% | 91% | 92.6%
5 | COc1ccc2c(c1)C(C)Cc1c(Cl)nc(C)nc1N2C (stereo not given) | 18.4% | -13.3% (active) | 39.3% | 24.7% | 21.9% | 14.8% | 24% | 27% | 43.7% | 80.1%
6 | NS(=O)(=O)c1ccc(CCN2C(=O)/C(=C\c3ccccc3)C=C2c2ccc(Cl)cc2)cc1 | 99.2% | 107% | 59.3% | 87% | 98.9% |  | 98.7% | 81.9% | 99.8% | 101%
7 | COc1ncc(-c2ccc3nccc(C#CCCCCC(=O)NO)c3c2)cc1NS(=O)(=O)c1ccc(F)cc1F | 24.9% | 7.04% (active) | -15.3% (active) | 4.98% (active) | -14% (active) |  | -97.3% (active) | -37.3% (active) | -69.4% (active) | -27.9% (active)
8 | Cc1ccc(N)c(O)c1 | 83.8% | 95.8% | 32.7% | 102% | 92.7% |  | 96.1% | 101% | 86.6% | 103%
9 | C=C(C)[C@@H]1CC[C@]2(C(=O)NCCCN)CC[C@]3(C)[C@H](CC[C@@H]4[C@@]5(C)CC[C@H](O)C(C)(C)[C@@H]5CC[C@]43C)[C@@H]12 |  | 3.9% [100 µM] (active) | -51.6% [100 µM] (active) | -29.5% [100 µM] (active) | -13.8% [100 µM] (active) | -53.8% [100 µM] (active) | -23.9% [100 µM] (active) | -22.6% [100 µM] (active) | 1.37% [100 µM] (active) | -31.4% [100 µM] (active)
10 | CCOC(=O)c1nn(C2CCCCO2)c2ccc(NS(=O)(=O)c3ccc(C)cc3)cc12 (stereo not given) | 105% | 102% | 80.5% | 99.6% | 90.6% |  | 98.7% | 86.6% | 99.3% | 101%
11 | O=C(NNc1ccc(-c2ccccc2)nn1)c1ccc(F)cc1 | 89% | 96.1% | 79.9% | 86.5% | 95.2% |  | 95.3% | 95.3% | 98.9% | 110%
12 | COc1ccc(/C=C/C(=C/c2c(O)[nH]c3cc(Br)ccc23)N=O)cc1 | 113% | 114% | 113% | 109% | 105% |  | 103% | 102% | 90.8% | 120%
13 | CNC(=O)c1cc(Oc2cccc3nc(NC(=O)Nc4cc(C(F)(F)F)cc(C(F)(F)F)c4)ccc23)ccn1 |  | 16% | -23.7% (active) | 38.8% | -34.9% (active) | 52.8% | 59.9% | 41.4% | 12.7% | 
14 | COc1ccc2[nH]c(C(=O)N3CCN(C(=O)OCc4ccc5c(Br)cc(Br)c(O)c5n4)CC3)cc2c1 | -72.2% (active) | -68.5% (active) | -98.5% (active) | -93.1% (active) | -95.7% (active) |  | -99% (active) | -95.5% (active) | -91.2% (active) | 
15 | C[C@@H]1C[C@H]2C(=O)O[C@@H](C)[C@H](NC(=O)[C@H](Cc3cc(F)cc(F)c3)NC(=O)Nc3ccc(Cl)cc3F)C(=O)N3C[C@H](O)C[C@H]3C(=O)N3CCN(C)C[C@H]3C(=O)N[C@@H](C)C(=O)N2C1 | 107% | 32.5% | 22.8% | 20.3% | 21.1% |  | 64.6% | 31.1% | 43.4% | 
16 | COc1cc2c(c(OC)c1OC)-c1ccc(NNC(N)=S)c(=O)cc1[C@@H](NC(C)=O)CC2 | 38.8% | -17.8% (active) | 59.5% | 42.3% | 13.6% |  | -41.2% (active) | 32.2% | 26.2% | 
17 | Cc1ccc(S(=O)(=O)n2cc(C(=O)C(=O)N3CCCCC3)c3ccccc32)cc1 | 79.9% | 88.3% | 73.8% | 97.7% | 91.3% |  | 47.3% | 49.5% | 71.9% | 172%
18 | COc1cc(C)cc2oc3oc(=O)c(C(=O)c4cc5cc(Br)ccc5o4)cc3c(=O)c12 | 103% | 110% | 86.6% | 100% | 102% |  | 102% | 99.9% | 97.4% | 106%
19 | Cn1cc(-c2noc(-c3cn(C)c4ncc(F)cc34)n2)c2ccccc21 | 58.2% | 66.1% | 1.91% (active) | 81.2% | 30.8% |  | 82.8% | 80.1% | 52.3% | 
20 | COc1ccc(NC(=S)NNc2ccc(-c3ccc(OC)c(OC)c3)nn2)cc1 | 107% | 109% | 74.4% | 97.1% | 76.6% |  | 101% | 102% | 97.8% | 113%
21 | O=C1/C(=C\c2cccn2Cc2ccccc2)c2ccccc2N1c1c(Cl)cccc1Cl | 4.9% (active) | 52.4% | 59.1% | 79.7% | 74.8% |  | -5.28% (active) | 42% | 88.8% | 
22 | COc1ccc(-c2c(C)nn3c(NCCN4CCOCC4)cc(C)nc23)cc1OC | 95.1% | 94.4% | 93.2% | 91.4% | 82.2% |  | 97.2% | 97.6% | 87.5% | 103%
23 | COc1cc(-c2cc(-c3ccc(Nc4ncnc5cc(Cl)ccc45)cc3)nc(N3CCCCC3)n2)cc(OC)c1OC | 99.5% | 87.7% | 108% | 100% | 98.9% |  | 97.7% | 95.5% | 97.3% | 108%
24 | COC(=O)[C@]1(C)CC[C@]2(C)CC[C@]3(C)C(=CC(=O)[C@@H]4[C@@]5(C)CCC(=O)NC(C)(C)[C@@H]5CC[C@]43C)[C@@H]2C1 | -19.6% [100 µM] (active) | -55% [100 µM] (active) | -83.3% [100 µM] (active) | -89.8% [100 µM] (active) | -89.2% [100 µM] (active) |  | -94% [100 µM] (active) | -88.9% [100 µM] (active) | -97.7% [100 µM] (active) | -67.3% [100 µM] (active)
25 | Cc1cccc(C[C@H](NC(=O)Nc2ccc(Cl)cc2F)C(=O)N[C@@H]2C(=O)N3C[C@H](O)C[C@H]3C(=O)N3CCCC[C@H]3C(=O)N[C@@H](C)C(=O)N3C[C@H](C)C[C@H]3C(=O)O[C@H]2C)c1 | 27.9% | -10.5% (active) | 4.64% (active) | 16.2% | 16.4% |  | -70.4% (active) | -26.1% (active) | 9.07% (active) | 
26 | COc1ccccc1S(=O)Nc1ccccc1 (stereo not given) | 102% | 91.4% | 87.4% | 99.5% | 91% |  | 96.8% | 94.1% | 99.4% | 114%
27 | O=C(CCCCCCSc1nc(-c2ccc(Cl)cc2)cc(-c2ccc(Cl)cc2)n1)NO | 23.6% | 20.4% | 57.7% | 37.3% | 16.6% |  | 5.66% (active) | 16.1% | 2.18% (active) | 57.8%
28 | COc1ccc2nc3cc(Cl)ccc3c(Nc3ccc(O)cc3)c2c1 | 52.9% | 57.9% | 89.6% | 81.9% | 70.5% |  | 88.6% | 80.4% | 43.5% | 107%
